Assay outcomes as filed in PubChem.
VLA-4 allo ag – allosterically activates the human VLA-4 integrin; Jurkat cells, LDV-FITC binding, flow cytometry; activation, % at 10 µM (by protocol); 24,000 tested, under 10 active; AID 528;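 active = fluorescent ligand binding to cells raised by more than 40% of the manganese-induced maximum; inconclusive = compound's own fluorescence above 85% of the ligand control signal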
Target sequence (P13612 whole entry, looked up): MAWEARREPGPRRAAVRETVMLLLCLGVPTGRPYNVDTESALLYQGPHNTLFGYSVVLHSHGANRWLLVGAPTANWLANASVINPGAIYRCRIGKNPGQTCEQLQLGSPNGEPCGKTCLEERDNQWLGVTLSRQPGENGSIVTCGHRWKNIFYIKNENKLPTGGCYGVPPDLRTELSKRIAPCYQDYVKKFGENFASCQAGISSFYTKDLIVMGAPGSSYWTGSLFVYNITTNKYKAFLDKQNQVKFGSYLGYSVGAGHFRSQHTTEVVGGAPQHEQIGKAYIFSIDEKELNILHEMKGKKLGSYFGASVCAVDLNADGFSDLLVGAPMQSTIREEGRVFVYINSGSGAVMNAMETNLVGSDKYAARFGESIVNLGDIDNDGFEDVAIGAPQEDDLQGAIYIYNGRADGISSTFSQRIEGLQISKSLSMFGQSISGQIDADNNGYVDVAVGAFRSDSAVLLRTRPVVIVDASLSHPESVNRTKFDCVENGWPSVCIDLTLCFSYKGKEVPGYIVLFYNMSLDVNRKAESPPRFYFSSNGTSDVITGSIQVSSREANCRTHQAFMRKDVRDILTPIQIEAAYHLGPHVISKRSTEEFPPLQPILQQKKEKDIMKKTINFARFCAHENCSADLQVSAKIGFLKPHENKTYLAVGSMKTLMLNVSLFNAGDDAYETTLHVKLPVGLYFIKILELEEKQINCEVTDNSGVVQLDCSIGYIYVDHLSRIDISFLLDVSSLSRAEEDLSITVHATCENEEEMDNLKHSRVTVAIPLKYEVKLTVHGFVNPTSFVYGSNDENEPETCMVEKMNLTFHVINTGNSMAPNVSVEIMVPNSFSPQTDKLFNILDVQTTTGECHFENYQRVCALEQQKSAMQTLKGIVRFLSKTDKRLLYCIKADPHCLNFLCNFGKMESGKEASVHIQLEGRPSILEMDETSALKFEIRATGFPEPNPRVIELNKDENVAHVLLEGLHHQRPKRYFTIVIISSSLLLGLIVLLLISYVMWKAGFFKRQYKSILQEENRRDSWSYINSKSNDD
Autofluor Jurkat – counter-screen for VLA-4 integrin: compound autofluorescence in Jurkat cells | fluorescence ratio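 (tested at 10 µM compound in the well)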 | AID 576 | flow cytometry; stronger effect = higher value; 1 = vehicle-only cell background | actives 0.61% (n = 24,000);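 active = fluorescence ratio above 2.44, which is 1 plus 3 SD of all ratios; inconclusive = signal too bright to measure linearly, ratio around 10 or more; inactive = fluorescence ratio below 2.44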;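 note: green fluorescence of cells measured with 488 nm excitation and 530 nm emission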
VLA-4 antagonist – blocks LDV-FITC ligand binding to Mn2+-activated human VLA-4 integrin; P13612; Jurkat cells, LDV-FITC binding with Mn2+, flow cytometry; 100% = Mn2+-driven binding gain fully reversed; inhibition, % at 10 µM (by protocol); actives 0.2% (n = 24,000);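 active = inhibition above 50%; inconclusive = compound itself fluorescent, judged against control cell fluorescence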
LNCaP diff act – LNCaP prostate cell differentiation activation. flow cytometry side scatter, 4 d. side scatter shift, % at 10 µM. actives 0.56% (n = 24,000). AID 795;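 active = side scatter shift above 30%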;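 note: androgen-responsive LNCaP prostate cancer cells in charcoal-stripped serum medium; higher shift means more granular cells and more differentiation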
Of the large screens only hits and unclear results are named; the others gave an inactive call. Most compounds without a hit are left out; they make up all but 1.5% or so of the library.

COc1c(S(=O)(=O)n2nc(C)cc2C)ccc(Cl)c1Cl	none
O=C(NCc1cccs1)C1CCCN(S(=O)(=O)c2cccs2)C1 (centres undefined)	none
Cc1ccc(N2CCN(C(=S)c3ccc(N(C)C)cc3)CC2)cc1	VLA-4 allo ag inconclusive, Autofluor Jurkat 3.5, VLA-4 antagonist inconclusive
COC(=O)c1ccc2c(=O)n(Cc3ccco3)c(SCC(=O)Nc3ccc(C)c(Cl)c3)nc2c1	LNCaP diff act 34
O=c1[nH]c2ccc(Br)cc2c(-c2ccccc2)c1N1CCOCC1	none
CCN(CCNC(=O)C1CCN(Cc2nc(-c3cccc(Cl)c3)oc2C)CC1)c1ccccc1	VLA-4 allo ag inconclusive, VLA-4 antagonist inconclusive
CCCCNC(=O)c1cc2c(-c3ccc(Cl)cc3)nn(C)c2s1	VLA-4 allo ag inconclusive, VLA-4 antagonist inconclusive
O=C(C1CCC(=O)N1Cc1ccccc1Cl)N1CCN(c2cccc(Cl)c2)CC1 (centres undefined)	none
COC(=O)c1ccccc1NC(=O)CN1CCC(n2nnc3cc(F)ccc32)CC1	LNCaP diff act 30
CCN1CCCC1CNC(=O)c1cc2c(-c3ccc(Cl)cc3)nn(C)c2s1 (centres undefined)	VLA-4 allo ag inconclusive, VLA-4 antagonist inconclusive, LNCaP diff act 64
COc1cccc2sc(Nc3nnc(-c4cccs4)o3)nc12	VLA-4 allo ag inconclusive, VLA-4 antagonist inconclusive
COc1ccc(C2C(C(C)=O)=C(C)N=c3s/c(=C/c4ccc5c(c4)OCO5)c(=O)n32)cc1 (centres undefined)	none
C=CCN(C1CCCCC1)S(=O)(=O)c1ccc2c(c1)oc(=O)n2C	VLA-4 allo ag inconclusive, VLA-4 antagonist inconclusive
CCOC(=O)c1sc2ncnc(N3CCN(c4ccc(OC)cc4)CC3)c2c1C	LNCaP diff act 35
CC(C)CN(CC(C)C)S(=O)(=O)N1CCC(C(=O)NC2CCCCCCC2)CC1	none
Cc1cccc(NC(=O)c2cnc3sccn3c2=O)n1	none
CCN1CCCC1CNC(=O)c1nn(-c2ccc(C)cc2)c(=O)c2c1c1ccccc1n2C (centres undefined)	LNCaP diff act 32
CCOC(=O)c1c(C)oc2ccc(O)c(CN(C)C)c12	none
CCN(CCNC(=O)C1CCN(Cc2nc(-c3ccc(Cl)cc3)oc2C)CC1)c1ccccc1	VLA-4 allo ag inconclusive, VLA-4 antagonist inconclusive, LNCaP diff act 66
NC1=CC(=O)c2cccc3cccc1c23	VLA-4 allo ag inconclusive, Autofluor Jurkat 3.5, VLA-4 antagonist inconclusive
CCOC(=O)c1c(C)oc2c1c(/C=N/c1ccccn1)c(O)c1ccccc12	VLA-4 allo ag inconclusive, Autofluor Jurkat 8.9, VLA-4 antagonist inconclusive
CC(=O)C1=C(C)N=c2s/c(=C/c3ccc4c(c3)OCO4)c(=O)n2C1c1ccc(N(C)C)cc1 (centres undefined)	VLA-4 allo ag inconclusive, Autofluor Jurkat 8.5, VLA-4 antagonist inconclusive
COc1ccccc1Cn1c(-c2ccco2)nc2nc3ccccc3nc21	VLA-4 allo ag inconclusive, Autofluor Jurkat 2.6, VLA-4 antagonist inconclusive
CCOc1ccc(OCC)c(NC(=O)CCn2cccc2)c1	none
CCc1ccc(NC(=O)NCCN2CCc3ccccc3C2)cc1	LNCaP diff act 34
COc1ccc(N(CC(=O)NCc2cccnc2)S(=O)(=O)c2c(C)nn(C)c2C)cc1	none
C=CCn1c(=N)n(CC(O)COc2ccccc2OC)c2ccccc21 (centres undefined)	none
O=C(NCCN1CCc2ccccc2C1)Nc1ccc(F)cc1	none
CC(C)N1CCC2(CC1)N=C(c1ccc3c(c1)OCO3)CC(c1cc(Cl)ccc1O)N2 (centres undefined)	LNCaP diff act 34
CCOC(=O)c1ccc(NC(=O)Nc2ccc3c4c(cccc24)C(=O)N3CC)cc1	VLA-4 allo ag inconclusive, Autofluor Jurkat 3.1, VLA-4 antagonist inconclusive
Cc1ccc(CN2CCSc3ccc(C(=O)N4CCN(c5ncccn5)CC4)cc32)cc1	LNCaP diff act 44
CCOc1ccccc1N1CCN(c2nc3ccccc3nc2C(C#N)C(=O)OC)CC1 (centres undefined)	none
Cn1c(=O)c2c(nc(OCc3ccccc3)n2C)n(C)c1=O	none
COc1ccccc1N1CCN(c2nc3ccccc3nc2C(C#N)C(=O)OC(C)C)CC1 (centres undefined)	LNCaP diff act 30
CCn1c2ccccc2c2cc(N)ccc21	VLA-4 allo ag inconclusive, Autofluor Jurkat 3.4, VLA-4 antagonist inconclusive
COc1ccc2nc(NC(=O)C3CCCN(S(=O)(=O)c4cccc5nonc45)C3)sc2c1 (centres undefined)	VLA-4 allo ag inconclusive, Autofluor Jurkat 2.6, VLA-4 antagonist inconclusive
CCOc1ccc(S(=O)(=O)N2CCc3ccccc3C2)cc1	VLA-4 allo ag inconclusive, Autofluor Jurkat 3.2, VLA-4 antagonist inconclusive
N#C[C@@H]1[C@@H]2C(=O)N(c3ccc4c(c3)OCCO4)C(=O)[C@@H]2C2c3ccccc3C=CN21 (some centres undefined)	VLA-4 allo ag inconclusive, Autofluor Jurkat 5.2, VLA-4 antagonist inconclusive
O=C(CCCCCn1c(=O)[nH]c2ccccc2c1=O)NCCCN1CCN(c2ccccc2F)CC1	none
COc1ccc(CCn2c(-c3ccco3)nc3nc4ccccc4nc32)cc1	VLA-4 allo ag inconclusive, VLA-4 antagonist inconclusive
O=C(Nc1ccon1)c1cnc2sccn2c1=O	VLA-4 allo ag inconclusive, Autofluor Jurkat 2.5, VLA-4 antagonist inconclusive
CCC(=O)c1ccc(OCC(O)Cn2cnc3ccccc32)cc1 (centres undefined)	VLA-4 allo ag inconclusive, Autofluor Jurkat 3.2, VLA-4 antagonist inconclusive
COc1ccc(CCNC(=O)Cn2c(=O)n(Cc3ccco3)c(=O)c3ccc(Cl)cc32)cc1OC	none
CCc1ccc(-c2nc(CN3CCC(C(=O)NCCN(CC)c4ccccc4)CC3)c(C)o2)cc1	VLA-4 allo ag inconclusive, VLA-4 antagonist inconclusive, LNCaP diff act 32
Cc1ccc(NC(=O)C2CCCN(S(=O)(=O)c3cccs3)C2)cc1 (centres undefined)	VLA-4 antagonist 68
CCN(CCNC(=O)C1CCCN(Cc2nc(-c3ccc(OC)cc3)oc2C)C1)c1ccccc1 (centres undefined)	none
Cc1ccccc1-c1nc(CN2CCC(C(=O)NCCC3=CCCCC3)CC2)c(C)o1	LNCaP diff act 34
Cc1ccccc1-c1nc(CN2CCC(C(=O)NC3CCN(Cc4ccccc4)CC3)CC2)c(C)o1	LNCaP diff act 48
CC12C=CC3(CN(Cc4ccccc4)C(=O)C3C1C(=O)NC1CC1)O2 (centres undefined)	none
Cc1n[nH]c(C)c1S(=O)(=O)Nc1ccc2c(c1)OCCO2	none
CCN1CCCC1CNC(=O)c1cc2c(-c3cccc(OC)c3)nn(C)c2s1 (centres undefined)	none
COc1ccc(CCNC(=O)C2CCN(Cc3nc(-c4ccccc4C)oc3C)CC2)cc1OC	none
Cc1cc(C)cc(-n2nnc(C(=O)NCc3ccccc3Cl)c2N)c1	VLA-4 allo ag inconclusive, Autofluor Jurkat 2.8, VLA-4 antagonist inconclusive
COc1ccc(CCN2CCC(Nc3nc4ccccc4n3Cc3ccc(F)cc3)CC2)cc1	VLA-4 allo ag inconclusive, Autofluor Jurkat 2.6, VLA-4 antagonist inconclusive, LNCaP diff act 66
CCc1ccc(-c2nc(CN3CCC(C(=O)N4CCN(c5ccccc5)CC4)CC3)c(C)o2)cc1	VLA-4 allo ag inconclusive, VLA-4 antagonist inconclusive, LNCaP diff act 35
O=c1ccc2cc3c([nH]c4ccc(Br)cc43)oc-2c1O	VLA-4 allo ag inconclusive, Autofluor Jurkat 6.6, VLA-4 antagonist inconclusive
CCOc1ccc(NC(=O)C2CC(=O)N(C(C)C)C2)cc1 (centres undefined)	none
CC(C)(O)c1cn(-c2nonc2N)nn1	none (no result: LNCaP diff act)
